Screening results from PubChem.
This is a sample that favours compounds with a hit; in the whole collection about 9.3% have one here.
Rab9 prom act – qHTS Assay for Rab9 Promoter Activators; Potency, µM (top dose mostly 9.22 µM), without a hit: at the top dose activation, negative = inhibition, actives largely listed as activators; hit rate 2.8% among 320,000; Huh7 Rab9 promoter-luciferase reporter, luminescence, 24 h; AID 485297, 2010; note: % of control where 0% means no effect; nearly all actives have a fitted effect of over 60% in size
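Steps: seed 1500 Huh7 Rab9-luc cells per well, rest 2 h at 37 °C; add compound in DMSO; incubate 24 h; add luciferase reagent, 10 min ambient; read luminescence.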
ELG1 repair inh – qHTS screen for small molecules that inhibit ELG1-dependent DNA repair in human embryonic kidney (HEK293T) cells expressing luciferase-tagged ELG1. HEK293T ELG1-luciferase reporter, luminescence, 16 h; DNA damage induced by 5-fluorouridine. hit rate 2.3% among 330,000. AID 504467, 2011. Potency, µM (top dose mostly 46.1 µM), without a hit: at the highest dose activity change, negative = inhibition, most hits filed as inhibitors; note: % is set by controls: 0 for no effect and ±100 for the full control effect; nearly all actives have a fitted effect of over 55% in size
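5-Fluorouridine DNA damage + compound/DMSO, 2,000 cells/well, 16 h, 37 °C/5% CO2. ONE-Glo, 30 min RT, luminescence. Readout = decrease in reporter signal.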
ELG1 genotox – qHTS screen for small molecules that induce genotoxicity in human embryonic kidney (HEK293T) cells expressing luciferase-tagged ELG1; Potency, µM (series often up to 46 µM), for inactives: at the highest dose activity change, positive = activation, most hits filed as activators; HEK293T ELG1-luciferase reporter, luminescence, 16 h; hit rate 1.3% among 330,000; AID 504466, 2011; note: % of control where 0% means no effect; nearly all actives have a fitted effect of over 60% in size
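Genotoxic stress is detected as increased luminescence from luciferase-tagged ELG1 in HEK293T cells, measured with ONE-Glo after a 16 hr treatment at 37 °C.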
NPC1 prom act – qHTS Assay for NPC1 Promoter Activators; Huh7 NPC1 promoter luciferase reporter, 24 h; Potency, µM (titrated, usually from 9.22 µM), without a hit: at the top dose activation, actives largely listed as activators; hit rate 2.4% among 320,000; AID 485313, 2010; note: % of control where 0% means no effect; nearly all actives have a fitted effect of over 60% in size
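In 1536-well qHTS, Huh7 cells harboring an NPC1 promoter–luciferase construct received compound for 24 h; activation was quantified by luminescence following luciferase reagent addition.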
SMN2 splice up – qHTS Assay for Enhancers of SMN2 Splice Variant Expression; HEK293 SMN2-luciferase splicing reporter, luminescence, 30-36 h; AID 1458, 2008; Potency, µM (highest dose often 46.1 µM), without a hit: at the highest dose activity change, positive = activation, usual class: activators; hit rate 2.8% among 210,000; note: % of control where 0% means no effect; nearly all actives have a fitted effect of over 55% in size
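HEK293 cells carry an SMN2 minigene-luciferase reporter in which exon 7 inclusion puts luciferase in frame. Cells were seeded at 2000 cells/well, attached for 10-12 hours, then exposed to compounds for 30-36 hours at 37C before ONE-Glo luminescence.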
FLuc modulator – qHTS profiling assay for firefly luciferase inhibitor/activator using purifed enzyme and Km concentrations of substrates (counterscreen for miR-21 project); Luciferin 4-monooxygenase (Photinus pyralis), P08659; purified FLuc, Km substrates, luminescence inhibition; Potency, µM (highest dose often 57.5 µM), for the others: at the top dose activity change, negative = inhibition, hits mostly inhibitors; hit rate 6.9% among 360,000;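 note: plate controls were vehicle for no effect and reference inhibitor for full effect; nearly all actives have a fitted effect of over 55% in size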
Target sequence (P08659 whole entry, looked up): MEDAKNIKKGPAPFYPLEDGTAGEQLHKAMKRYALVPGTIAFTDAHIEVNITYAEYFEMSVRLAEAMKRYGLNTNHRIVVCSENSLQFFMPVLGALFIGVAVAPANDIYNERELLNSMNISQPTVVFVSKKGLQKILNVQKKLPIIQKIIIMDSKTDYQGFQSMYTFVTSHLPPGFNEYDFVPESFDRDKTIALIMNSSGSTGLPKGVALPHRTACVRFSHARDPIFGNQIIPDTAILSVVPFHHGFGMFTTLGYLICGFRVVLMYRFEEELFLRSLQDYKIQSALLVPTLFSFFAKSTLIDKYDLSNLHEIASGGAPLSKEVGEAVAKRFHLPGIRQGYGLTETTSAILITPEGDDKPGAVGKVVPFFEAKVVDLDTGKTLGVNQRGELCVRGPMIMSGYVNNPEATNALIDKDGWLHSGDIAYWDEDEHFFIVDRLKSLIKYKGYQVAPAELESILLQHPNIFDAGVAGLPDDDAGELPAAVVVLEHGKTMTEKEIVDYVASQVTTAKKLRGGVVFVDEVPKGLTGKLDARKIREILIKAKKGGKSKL
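Purified P. pyralis luciferase (10nM final) with 10uM D-luciferin and 10uM ATP (Km levels) in 50mM Tris acetate pH 7.5, 10mM Mg acetate, 0.01% Tween-20, 0.05% BSA; qHTS 6-point titration, ~60 µM downward; luminescence read.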
* = called active by the depositor. Calls come from the whole dose curve; as a rule, active = well fitted curve in the direction sought with a large enough effect; inconclusive = small, poorly fitted or top-dose-only effect, or another doubt; inactive = no such curve, though single readings can be large; an effect the other way counts as inactive or inconclusive. Potency is the fitted concentration of half-maximal effect.

For CCC(C)Nc1nc(-c2ccc3c(c2)NC(=O)CO3)cs1 (stereo unspecified) the results were Rab9 prom act inconclusive, ELG1 repair inh inconclusive, ELG1 genotox 11.3%, NPC1 prom act 21.0%, SMN2 splice up 1.5% and FLuc modulator 16.9µM*.
For COc1ccc(C(=S)Nc2ccc(C)cc2)cc1 the results were Rab9 prom act 2.82µM*, ELG1 repair inh inconclusive, ELG1 genotox 29.2%, NPC1 prom act 2µM*, SMN2 splice up 17.8µM* and FLuc modulator 2.39µM*.
For COc1ccc2oc(=O)cc(CN3CCN(C(=O)c4ccccc4Br)CC3)c2c1 the results were SMN2 splice up -8.5% and FLuc modulator -0.3%.
`Cc1cc(/C(N)=N/OC(=O)c2ccc(Cl)cc2)no1` gave Rab9 prom act 3.16µM*, ELG1 repair inh inconclusive, ELG1 genotox 11.6µM*, NPC1 prom act 3.55µM* and FLuc modulator 1.51µM*.
Screening COC(=O)c1cccc(C(=O)Nc2cnc3ccccc3c2)n1 returned Rab9 prom act inconclusive, ELG1 repair inh inconclusive, ELG1 genotox 9.8%, NPC1 prom act 3.98µM*, SMN2 splice up -4.6% and FLuc modulator 23.9µM*.
For CC(=O)n1cc(/C=C2/N=C(c3ccccc3)OC2=O)c2ccccc21 the results were Rab9 prom act -0.7%, ELG1 repair inh 13.3%, ELG1 genotox 0.6%, NPC1 prom act -2.3%, SMN2 splice up -2.1% and FLuc modulator 5.36µM*.
C/C(=N\NC(=O)CNC(=O)C1COc2ccccc2O1)c1ccco1 (stereo unspecified) was read as Rab9 prom act -1.8%, ELG1 repair inh -9.4%, ELG1 genotox -2.5%, NPC1 prom act -5.0% and FLuc modulator 4.5%.
COC(=O)c1cccc(C(=O)Nc2ccc(C)cc2Br)n1 was read as Rab9 prom act -17.5%, ELG1 repair inh inconclusive, ELG1 genotox 10.9%, NPC1 prom act 6.1%, SMN2 splice up inconclusive and FLuc modulator 10.7µM*.
Cc1nn(Cc2ccccc2)c(Cl)c1C(=O)NCc1ccc(C)n1C was read as Rab9 prom act -4.5%, ELG1 repair inh -27.5%, ELG1 genotox 0.8%, NPC1 prom act 2.0%, SMN2 splice up -9.2% and FLuc modulator 3.9%.
`O=C(Nc1cccc(C(F)(F)F)c1)c1ccc2nc(-c3ccco3)c(-c3ccco3)nc2c1` gave Rab9 prom act -4.0%, ELG1 repair inh 20.6µM*, ELG1 genotox -25.0%, NPC1 prom act -0.1%, SMN2 splice up -10.8% and FLuc modulator inconclusive.
CCN(c1ccccc1)S(=O)(=O)c1cc(C(=O)Nc2cccc(Cl)c2)ccc1F was read as Rab9 prom act -1.4%, ELG1 repair inh 23.1µM*, ELG1 genotox -11.0%, NPC1 prom act -0.2%, SMN2 splice up -57.7% and FLuc modulator 1.1%.
Screening Cc1ccc2nc(-c3cccs3)oc(=O)c2c1 returned Rab9 prom act -2.1%, ELG1 repair inh inconclusive, ELG1 genotox -3.2%, NPC1 prom act -0.8%, SMN2 splice up -0.8% and FLuc modulator 9.53µM*.
`O=C(CNC(=O)c1ccc(Br)o1)NCc1ccccc1` gave Rab9 prom act -5.0%, ELG1 repair inh -7.9%, ELG1 genotox 10.0%, NPC1 prom act -6.1% and FLuc modulator 6.2%.
`COc1cc(/C=N/NC(=O)c2sc3nc(C)cc(C)c3c2N)ccc1O` gave Rab9 prom act -7.4%, ELG1 repair inh 0.3%, ELG1 genotox 8.7%, NPC1 prom act -2.9% and FLuc modulator 5.36µM*.
Screening COCCNC(=O)C1CCC(CNS(=O)(=O)c2ccc3c(c2)CC(C)N3C(C)=O)CC1 (stereo unspecified) returned FLuc modulator -4.3%.
For CCC(C)NC(=O)c1cc(-c2cccc(OC)c2)on1 (stereo unspecified) the results were SMN2 splice up 11.2µM* and FLuc modulator 13.5µM*.
Screening Cc1ccc(-c2cc(C(=O)N/N=C/c3c[nH]c4ccccc34)n[nH]2)o1 returned Rab9 prom act -0.4%, ELG1 repair inh inconclusive, ELG1 genotox -7.2%, NPC1 prom act 9.2%, SMN2 splice up 5.2% and FLuc modulator 10.7µM*.
COc1ccc(NCC(=O)N/N=C(\C)c2cc3ccccc3o2)cc1 was read as Rab9 prom act -2.6%, ELG1 repair inh -11.2%, ELG1 genotox -3.1%, NPC1 prom act 8.8%, SMN2 splice up 1.9% and FLuc modulator 16.9µM*.
Screening CCS(=O)(=O)Nc1cc(-c2cn3ccc(C)cc3n2)ccc1C returned SMN2 splice up inconclusive and FLuc modulator 12µM*.
COc1ccc(C)cc1-n1nnnc1SCC1CCCO1 (stereo unspecified) was read as Rab9 prom act -5.7%, ELG1 repair inh 3.8%, ELG1 genotox 1.2%, NPC1 prom act 1.0%, SMN2 splice up -7.0% and FLuc modulator 0.3%.
Screening C/C(Cl)=C\COc1cc(C)nc2c(Br)cccc12 returned Rab9 prom act -6.5%, ELG1 repair inh -8.6%, ELG1 genotox -5.7%, NPC1 prom act -2.8%, SMN2 splice up -30.2% and FLuc modulator inconclusive.
For CCOC(=O)c1c(S(=O)(=O)NCC(=O)Nc2ccc(F)cc2)c(C)n(C)c1C the results were Rab9 prom act -2.5%, ELG1 repair inh -0.6%, ELG1 genotox -1.4%, NPC1 prom act 0.2% and FLuc modulator 2.0%.
CCc1ccc2nc(Nc3nc(COC)cc(=O)[nH]3)nc(C)c2c1 was read as Rab9 prom act 1.1%, ELG1 repair inh -40.7%, ELG1 genotox -0.3%, NPC1 prom act -1.6%, SMN2 splice up -33.5% and FLuc modulator -15.9%.
`O=C(C1CCN(S(=O)(=O)c2ccccc2)CC1)N1CCCCCC1` gave Rab9 prom act -1.8%, ELG1 repair inh -18.4%, ELG1 genotox -0.8%, NPC1 prom act -2.4% and FLuc modulator 0.0%.
Screening Cc1cc([N+](=O)[O-])nn1CC(=O)NC1CCCCC1 returned Rab9 prom act 2.8%, ELG1 repair inh 7.5%, ELG1 genotox -0.6%, NPC1 prom act 0.8% and FLuc modulator -1.1%.
`N#Cc1c(/N=C/c2ccc(Br)s2)sc2c1CCC2` gave Rab9 prom act inconclusive, ELG1 repair inh inconclusive, ELG1 genotox inconclusive, NPC1 prom act inconclusive, SMN2 splice up 7.94µM* and FLuc modulator 1.9µM*.
